Source: PubChem BioAssay AID1259416 (Broad Institute, 2018)
Screen size: about 69,000 compounds; about 2,600 (3.8%) were called active. Cut-off read from the data, not from the text of the source: active = activity change below about -70% (passing the limit was not always enough); inconclusive = no clear call, values can overlap the other calls. Only a selection was taken, and actives are over-represented in it overall.

assay: inhibitors of Toxoplasma growth in IFN-γ-primed hosts – cell-based, primary screen (AID 1259416); conditions: Toxoplasma gondii growth in IFN-gamma-treated host cells; stronger effect = lower value; concentration not given here;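 note: host cells are HeLa cells infected with Toxoplasma gondii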

Compound | activity change, negative = inhibition
O=S(=O)(c1ccc2c(c1)OCCO2)N1CCN(c2ccc(C(F)(F)F)cn2)CC1 | -88% (active)
CN(C)C(=O)[C@@H]1CCS(=O)(=O)[C@H]2CN(C(=O)NCc3ccccc3)C[C@@H]12 | 7.18% (inactive)
CCc1ccc(NC(=O)c2c(O)c3cccnc3n(-c3ccccc3)c2=O)cc1 | 86% (inactive)
O=C(Nc1cccc(N2CCCCS2(=O)=O)c1)c1ccc(-n2cccn2)nc1 | 6.32% (inactive)
CC1(C)CC(=O)c2cnc3cc(-c4ccccc4)nn3c2C1 | -86.8% (active)
COCC#Cc1ccc([C@@H]2[C@@H](CO)N3CCCCN(C(=O)NC4CCCC4)C[C@H]23)cc1 | -18.5% (inactive)
CC(=O)N1CC(=O)N(c2cnn(C)c2)CC12CCN(C(=O)c1cnc(C)cn1)C2 (stereo unspecified) | 8.89% (inactive)
Cc1ccc(Cl)cc1NC(=O)CN1C(=O)CCc2cc(S(=O)(=O)N3CCCCC3)ccc21 | 0.0244% (inactive)
COc1ccccc1-n1cc(CNC(=O)c2ccc(=O)n(C)c2)cn1 | 1.65% (inactive)
C/C(=N/N1CCN(Cc2cccc3ccccc23)CC1)c1cccnc1 | -96% (active)
CN(C(=O)Nc1ccc(Cl)cc1)n1cnc2ccccc2c1=O | -50.7% (inactive)
O=C(Cc1ccccc1)NCCc1nc(N2CCOCC2)ncc1C(=O)N1CCCC1 | 8.84% (inactive)
Cc1cccc(Nc2nc(C(=O)Nc3cccc(Cl)c3C)nc3ccccc23)c1 | -75.4% (active)
O=C1CC(c2cccnc2)c2cnn(CC3CC3)c2N1 (stereo unspecified) | 6.49% (inactive)
CO[C@@H]1CN(C)C(=O)c2ccc(NS(C)(=O)=O)cc2OC[C@@H](C)N(CC2CC2)C[C@@H]1C | -56.4% (inactive)
C[C@@H]1CN([C@H](C)CO)C(=O)c2cc(NS(=O)(=O)c3cccs3)ccc2O[C@@H](C)CCCCO[C@@H]1CN(C)C(=O)c1ccncc1 | 14.1% (inactive)
CN1C(=O)c2cc(NS(=O)(=O)c3ccccc3F)ccc2OC[C@@H]2O[C@@H](CC(=O)NC3Cc4ccccc4C3)CC[C@@H]21 | -28.5% (inactive)
Cc1oc(-c2ccc(NC(=O)c3ccc(C(C)(C)C)cc3)cc2)nc1Cn1cccn1 | -96.9% (active)
O=C(Sc1cccs1)c1csc(C2COc3ccccc3O2)n1 (stereo unspecified) | -96.7% (active)
O=C(NCc1ccc(F)cc1)c1c(O)c2cccnc2n(-c2cccc(F)c2)c1=O | -108% (active)
COc1ccccc1CCC(=O)N1CCC2(CC1)Nc1cccnc1NC2=NC(C)(C)C | 74.7% (inactive)

Compound | activity change, negative = inhibition
COc1ccc(-n2c(=O)c(C(=O)Nc3ccccc3C)c(O)c3cccnc32)cc1 | 33.1% (inactive)
O=C(CC1CCN(Cc2ccccn2)CC1)Nc1ccc(OC2CCCC2)cc1 | -69.9% (inactive)
CCOC(=O)c1oc2ccc(S(=O)(=O)Nc3ccc4[nH]c(=O)[nH]c4c3)cc2c1C | 75.3% (inactive)
Cc1csc(CCCNc2cc(N(C)C)ncn2)n1 | -14.5% (inactive)
COC(=O)c1cc2n(n1)CCN(S(=O)(=O)c1ccc(C)cc1OC)C2 | -2.93% (inactive)
Clc1cccc(-c2nnc(-c3nc(NC4CCCC4)c4ccccc4n3)o2)c1 | -77.4% (active)
Cc1nn(C)cc1-c1c(-c2ccccc2)ncn1CCNC(=O)c1ccncc1 | -3.05% (inactive)
CC(C)CN1CC[C@H]2[C@H](CC1)S(=O)(=O)CCN2C(=O)c1ccccc1 | 3.93% (inactive)
Cc1cc(C(=O)N2CCc3c(COCCN(C)C)cncc3C2)no1 | -28.8% (inactive)
N#Cc1ccc(-c2ccc([C@@H]3[C@@H](CO)N4C(=O)CNC[C@H]34)cc2)cc1 | -24.8% (inactive)
Cc1ccc(-c2ccccc2-n2cnnc2)o1 | -6.57% (inactive)
CC(C)n1cnc(-c2cc(C(=O)N3CCC(N(C)C)CC3)c3ccccn23)c1 | -48.2% (inactive)
CCOC(=O)c1nc(N2CCN(Cc3ccc4c(c3)OCO4)CC2)c2ccccc2n1 | 42.4% (inactive)
C[C@H]1CN([C@@H](C)CO)C(=O)c2ccccc2-c2ccccc2CO[C@H]1CN(C)S(=O)(=O)c1cccc(C#N)c1 | 5.72% (inactive)
Cc1ncc(C(=O)O)c(-c2ccccc2)n1 | 0.375% (inactive)
CNS(=O)(=O)c1ccc([C@@H]2C[C@H](NC(C)=O)C[C@H](CC(C)C)O2)cc1 | -22.6% (inactive)
O=C(CCc1ccco1)N1CCc2onc(-c3ccc(C(F)(F)F)cc3)c2C1 | 9.55% (inactive)
Clc1cccnc1-c1cccc2[nH]ccc12 | 9.34% (inactive)
Cc1ccc(C2(O)CCN(C(=O)c3noc(C)c3CO)CC2)nc1 | -2.58% (inactive)
CC(=O)Nc1ccc(-c2cn3nc(C)c(C)nc3n2)cc1 | -0.582% (inactive)
CCc1[nH]c2c(CNS(=O)(=O)N(C)C)cc(C)cc2c1C | -4.66% (inactive)

Compound | activity change, negative = inhibition
Cc1nc(CN2CCCn3nnc(COC(C)C)c3C2)cs1 | 9.42% (inactive)
CCOc1ccccc1NC(=O)OC1CCCN1C(=O)NCc1ccccc1 (stereo unspecified) | -2.55% (inactive)
O=C(Cc1ccc(F)cc1)N1CC[C@@H](O)[C@@H]1Cc1ccccc1 | -30.4% (inactive)
Cc1ccc(S(=O)(=O)Nc2ccc3c(c2)C(=O)N([C@H](C)CO)C[C@@H](C)[C@H](CN(C)S(=O)(=O)c2cccs2)OCCCC[C@@H](C)O3)cc1 | -131% (active)
O=C(NCc1cccc(Br)c1)c1nc(Nc2ccc(F)cc2)c2ccccc2n1 | -65.9% (inactive)
CCOC(=O)CCSc1nnc(CNc2cccc(Cl)c2)n1CCc1ccccc1 | 19.4% (inactive)
COc1ccccc1CNC(=O)c1c(O)c2cccnc2n(-c2ccccc2)c1=O | -37.8% (inactive)
FC(F)(F)c1cccc2c(N3CCN(C4CCOCC4)CC3)ccnc12 | -46.1% (inactive)
Cc1nc2ccccn2c1C(=O)N1CCCC(Cn2cc(C3CC3)nn2)C1 (stereo unspecified) | 26.9% (inactive)
Cc1cc(CNC(=O)c2cccc(C3CCNC3)c2)ccc1F (stereo unspecified) | -1.39% (inactive)
O=C(Cn1ncc2c(N3CCN(c4ccccc4)CC3)ncnc21)Nc1ccc(Cl)cc1 | -12.8% (inactive)
O=C1CCc2cc(NC(=O)c3cc(-c4ccccc4)nc4ccccc34)ccc2N1 | -32.2% (inactive)
Cn1c(=O)c2nc(-c3ccc(I)cc3)oc2c2ccccc21 | -20.4% (inactive)
O=C(Nc1ccc(C(F)(F)F)cn1)Nc1ccc(-c2ccccc2)s1 | -27.9% (inactive)
O=S(=O)(NCc1ccccc1)N1CCCC1c1ccccn1 (stereo unspecified) | -3.86% (inactive)
CN(Cc1ccoc1)c1nc(-c2cccnc2)nc2c1cnn2C | -58.5% (inactive)
CCn1nc(C)c(NC(=O)CN2CCC(Oc3ncccn3)CC2)c1C | -9.88% (inactive)
O[C@@H]1CNCC[C@H]1CNCc1cccc(Oc2cccc(C(F)(F)F)c2)c1 | -100% (active)
Cn1c(=O)c(-c2nc(-c3cccs3)no2)c(O)c2ccccc21 | 67.9% (inactive)
